Compounds with a hit are over-represented: about 3.5% of the library has one in this group of screens.
Tau fibril ThT: blocks human tau fibril formation measured by thioflavin T; P10636; recombinant tau K18 P301L, heparin-induced fibrillization, ThT fluorescence; Potency, µM (highest dose often 57.4 µM), without a hit: at the top dose activity, negative = inhibition, usual class: inhibitors; 270,000 tested, 2.1% active; AID 1460; note: nearly all actives have a fitted effect of over 55% in size
Target sequence (P10636 561-689 P618L limits assumed): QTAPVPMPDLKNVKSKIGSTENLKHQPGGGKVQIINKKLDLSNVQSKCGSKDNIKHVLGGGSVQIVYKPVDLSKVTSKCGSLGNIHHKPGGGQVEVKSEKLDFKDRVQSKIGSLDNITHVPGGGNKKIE
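ThT emission at 510 nm, taken 1 hr after adding 30 uM dye, quantifies aggregates formed when 20 uM heparin acts on human tau K18 P301L for 6 hr at 37 C.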
Tau FP inhib: inhibitors of human tau fibril formation; P10636; K18 P301L tau heparin fibrillization, Alexa594 FP, 6 h; Potency, µM (series often up to 57.7 µM), without a hit: top-dose activity, negative = inhibition, hits mostly inhibitors; 280,000 tested, 0.39% active; note: nearly all actives have a fitted effect of over 55% in size
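Compound effects on tau fibrillization are measured by Alexa 594 fluorescence polarization (ex 555, em 632 nm). K18 P301L tau is used at 15 uM with 0.24 uM labeled tracer, and 20 uM heparin induces aggregation over 6 hr at 37 C.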
Tau fluor cs: counter-screen for tau fibril formation inhibitors; tau K18 P301L Alexa594 fluorescence, heparin fibrillization; Potency, µM (series often up to 57.7 µM), for inactives: at the highest dose activity change, negative = decrease; 280,000 tested, 0.93% active; AID 1463; note: nearly all actives have a fitted effect of over 55% in size
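Human tau K18 P301L (15 uM unlabeled, 0.24 uM Alexa 594-labeled) in 100 mM sodium acetate pH 7 with 20 uM heparin, 6 hr at 37 C. ThT 30 uM added, 1 hr ambient; Alexa 594 FP and total fluorescence read at 555/632 nm.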
TexasRed fluor: counter-screen for TRb-SRC2 inhibitors: fluorescence interference | TRb/SRC2 Texas Red total fluorescence interference | Potency, µM (doses to about 106 µM), inactives show at the top dose fluorescence change, negative = quenching | 280,000 tested, 0.29% active | AID 1479; active = well fitted curve in either direction with a large enough effect; inconclusive = small, poorly fitted or top-dose-only effect
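Human TRb ligand-binding domain at 0.6 uM with 20 nM Texas Red SRC2 peptide in Tris buffer containing 1 uM T3 and 5% DMSO, incubated with compound 5 h at ambient temperature. Total fluorescence (555/632 nm) calculated as parallel + 2 × perpendicular.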
TRb SRC2 PPI: disrupts binding of human TR beta to SRC2. P10828. TRbeta-SRC2 peptide binding, fluorescence polarization; receptor liganded with 1 µM T3. Potency, µM (titrated, usually from 106 µM), for inactives: at the top dose activity change, negative = inhibition, most hits filed as inhibitors. 280,000 tested, 0.065% active. AID 1469;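 note: plate controls were bound peptide for no effect and peptide without receptor for full effect; nearly all actives have a fitted effect of over 50% in size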
Target sequence (P10828 whole entry, looked up): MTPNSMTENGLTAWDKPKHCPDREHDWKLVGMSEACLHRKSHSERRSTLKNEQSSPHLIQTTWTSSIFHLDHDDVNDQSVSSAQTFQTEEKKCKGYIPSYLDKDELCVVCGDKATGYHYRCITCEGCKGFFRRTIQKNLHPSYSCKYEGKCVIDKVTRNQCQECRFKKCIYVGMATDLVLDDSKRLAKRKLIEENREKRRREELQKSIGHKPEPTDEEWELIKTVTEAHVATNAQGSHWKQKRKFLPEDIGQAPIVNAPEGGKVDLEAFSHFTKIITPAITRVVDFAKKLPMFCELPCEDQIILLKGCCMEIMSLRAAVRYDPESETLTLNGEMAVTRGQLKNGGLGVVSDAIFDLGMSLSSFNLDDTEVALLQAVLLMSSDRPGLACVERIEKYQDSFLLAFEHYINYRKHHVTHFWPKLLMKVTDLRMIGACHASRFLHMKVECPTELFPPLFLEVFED
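Quantitative HTS by FP: 0.6 uM TRb LBD, 20 nM labeled SRC2 20-mer, 1 uM T3, 5% DMSO; 5 hr ambient incubation; % activity per concentration and potencies from concentration series.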
JMJD2E inh: blocks human JMJD2E demethylase activity | 230,000 tested, 1.6% active | JMJD2E catalytic domain, FDH-coupled NADH fluorescence (FDH is formaldehyde dehydrogenase) | Potency, µM (series often up to 57.1 µM), inactives show at the top dose activity change, negative = inhibition, most hits filed as inhibitors; active = well fitted inhibition curve with a large enough effect, not every such curve was filed as active; inconclusive = small, poorly fitted or top-dose-only effect, or another doubt; inactive = no such curve, though single readings can be large or run the other way;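 note: 0% = wells with enzyme and -100% = buffer wells without enzyme; nearly all actives have a fitted effect of over 50% in size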
The depositor's hits bear a star; ? = inconclusive; . = no result given; [ ] = remark or other dose. Unless noted, calls come from the whole dose curve; as a rule, active = well fitted curve in the direction sought with a large enough effect; inconclusive = small, poorly fitted or top-dose-only effect, or another doubt; inactive = no such curve, though single readings can be large; an effect the other way counts as inactive or inconclusive. Unless noted, % is set by controls: 0 for no effect and ±100 for the full control effect; potency is the fitted concentration of half-maximal effect.

SMILES	Tau fibril ThT	Tau FP inhib	Tau fluor cs	TexasRed fluor	TRb SRC2 PPI	JMJD2E inh
COc1ccc(Nc2cc(C)c3cc(NC(=O)COc4cccc(C)c4)ccc3n2)cc1	7.1µM*	?	11µM*[quencher]	0%	8%	.
COC(=O)CCC(=O)CN	-15%	12%	-11%	0%	2%	28µM*
COc1ccc(NC(=O)c2ccc(-c3ccc([N+](=O)[O-])cc3)o2)cc1OC	5µM*	6%	11µM*[quencher]	-6%	-3%	6%
N#C/C(=C\c1ccc(O)c(Br)c1)C(=O)NCc1ccccc1	-4%	3%	-8%	1%	4%	2%
CC(=O)Oc1ccc2c(c1OC(C)=O)OCC1(O)Cc3c(cc(OC(C)=O)c(OC(C)=O)c3OC(C)=O)C21 (stereo unspecified)	?	-12%	?	?	-4%	-25%
Cc1c(-c2ccccc2)oc2cc(O)ccc2c1=O	-1%	-12%	-7%	0%	3%	-10%
Cc1ccc(NS(=O)(=O)c2ccc3[nH]c4c(c3c2)CCCC4)cc1N(C)C	-7%	13%	22µM*[quencher]	?	-2%	.
CC1CCN(S(=O)(=O)c2ccc3nc(Nc4ccc(C#N)cc4)ccc3c2)CC1	?	14µM*	?	-2%	6%	.
CC/C(=C/c1sc2ccccc2[n+]1CC)SC	-15%	3%	-7%	-6%	-3%	-3%
Nc1ccc(-c2nc3ccc([N+](=O)[O-])cc3[nH]2)cc1	13µM*	14%	?	-12%	-8%	-4%
Cc1ccc(C)n1-c1cccc(N)c1	16µM*	-11%	?	5%	-2%	?
N#Cc1c(/N=C/c2ccco2)sc2c1CCC2	?	-5%	-16%	0%	-5%	-5%
N#Cc1c(Nc2ccccc2C(F)(F)F)s[nH]c1=O	16µM*	28µM*	-17%	-1%	-2%	-3%
N#CC1=C(N)NC(SCc2ccc(Br)cc2)=C(C#N)C12CCCCC2	-19%	-12%	10µM*[quencher]	-6%	0%	15%
O=c1c2ccccc2sn1-c1cc(S(=O)(=O)N2CCOCC2)ccc1N1CCOCC1	?	?	-5%	.	.	8.9µM*
CC(C)(C)C1CCC2(CC1)C(C#N)=C(SCC(=O)Nc1ccccc1)NC(=O)C2C#N (stereo unspecified)	6%	22µM*	?	-2%	-14%	1%
Cc1ccc(S(=O)(=O)N/N=c2\sc3ccccc3n2C)cc1	4%	-10%	2%	-2%	0%	7%
O=C1NC(=O)/C(=C\c2ccccc2OCc2ccccc2)S1	-10%	-4%	-14%	-2%	0%	5%
CC1CN(C(=S)Nc2ccccc2)N(c2ccccc2)C1 (stereo unspecified)	-8%	-1%	-5%	0%	0%	-1%
O=C(CCn1c2c(c3ccccc31)CCCC2)NNC(=O)c1ccccc1[N+](=O)[O-]	?	7%	-29%	-3%	-16%	3%
O=C1N=C(N2CCOCC2)S/C1=C/c1cc2c(cc1[N+](=O)[O-])OCO2	18µM*	?	?	?	?	-7%
CC1(C)CC(=O)C(N=Nc2cccc([N+](=O)[O-])c2)=C(O)C1	-14%	-4%	-12%	-8%	-2%	-7%
CC(C)CC(=O)n1nc(-c2cccnc2)nc1NCc1ccc(F)cc1	?	-3%	-28%	0.089µM*[quencher]	-6%	.
O=C(CSc1nc2ccccc2n1CCc1ccccc1)c1ccc(O)c(O)c1	?	-3%	25µM*[quencher]	?	6%	22µM*
O=C(Cc1nc2ccccc2[nH]c1=O)c1ccccc1	?	3%	-8%	2%	2%	-8%
SMILES	Tau fibril ThT	Tau FP inhib	Tau fluor cs	TexasRed fluor	TRb SRC2 PPI	JMJD2E inh
CC1=CC(C)(C)Nc2ccc(OC(=O)CN3C(=O)c4cccc5cccc(c45)C3=O)cc21	13µM*	?	?	-8%	-28%	13µM*
CCCCCS(=O)(=O)CCCCCCCCCCn1c(-c2ccc(O)cc2)c(C)c2cc(O)ccc21	?	?	7.9µM*[quencher]	-2%	7%	?
Oc1ccc(Br)cc1/C=N/N1CCCCC1	?	5%	-24%	2%	7%	0%
COc1cc(SC)ccc1C(=O)NCCOc1c(C)cc(C)cc1C	16µM*	-6%	-20%	0%	?	188%
Cc1cc(C)c2c(c1)OC(=O)CC2c1ccccc1C (stereo unspecified)	-18%[81.4 µM]	-4%[81.3 µM]	-19%[81.3 µM]	0%[201 µM]	6%[201 µM]	.
CCc1ccc(NC(=O)C(Cc2ccccc2)NS(=O)(=O)c2ccc3c(c2)CCN3C(C)=O)cc1 (stereo unspecified)	-3%	-1%	-19%	-1%	-2%	.
CCN1CCCC1CNC(=O)C(=O)NC1CC1 (stereo unspecified)	3%	-6%	-3%	-1%	8%	-12%
O=C1NC(=Nc2ccccc2)S/C1=C\C=C\c1ccco1	4%	1%	0%	1%	6%	-3%
O=C(c1c[nH]c(C(=O)C(Cl)(Cl)Cl)c1)c1ccccc1Cl	1%	5%	2%	0%	1%	-3%
CCN(CC)c1ccc(N=Nc2ncn[nH]2)cc1	13µM*	0%	-6%	-2%	-11%	14µM*
COc1ccc(CNc2ncnc3onc(C)c23)cc1	-2%	-8%	-6%	?	-3%	.
Cc1[nH]n(-c2ccccc2)c(=O)c1/C=N/Nc1nncc(-c2ccccc2)n1	14µM*	3%	?	-18%	-8%	?
CN(C)c1ccc(/C=C/C(=O)c2ccc3c(c2)OCCO3)cc1[N+](=O)[O-]	3.5µM*	5%	?	-5%[53 µM]	-4%[53 µM]	4%
COc1ccccc1N1CCN(C(=O)c2coc(=O)c(Br)c2)CC1	3%	1%	8%	-1%	-4%	?
CCN(CC)c1ccc(-n2nc3cc(C)c(NC(=O)c4ccccc4C)cc3n2)c(C)c1	?	10%	?	4%	4%	.
O=C1CCN(C(=S)NCc2ccccc2)CC1	3%	6%	2%	0%	-5%	0%
COc1ccc2c(c1)c1c(c(=O)n(-c3ccccc3)c(=O)n1CC(=O)NCCC1=CCCCC1)n2C	11%	-5%	1%	-2%	-4%	.
Cc1ccc(COC(=O)c2ccc3c(c2)C(=O)N(CCCN2CCOCC2)C3=O)cc1	4%	-7%	1%	-3%	1%	-6%
NC(=S)N/N=C/c1coc2c(ccc3ccccc32)c1=O	?	-5%	-11%	-3%	-1%	0%
Cc1c(Br)c(=O)[nH]c(=O)n1COCc1ccccc1	-1%	5%	-7%	1%	7%	6%
Cc1ccc(S(=O)(=O)N2CCCC2C(=O)OCc2ccco2)cc1 (stereo unspecified)	28µM*	?	-14%	-2%	-5%	?

Source: PubChem (National Center for Advancing Translational Sciences (NCATS))
